Screening results: PubChem BioAssay, National Center for Advancing Translational Sciences (NCATS)
TDP1 cell CPT = growth inhibition of DT40 Tdp1-/-;hTDP1 cells with camptothecin (screen for TDP1 inhibitors). Potency, µM (highest dose often 46.2 µM), inactives show top-dose activity change, negative = growth inhibition, most hits filed as inhibitors. chicken DT40 Tdp1-/-;hTDP1 cells + 20 nM CPT, ATP luminescence, 48 h. hit rate 12% among 420,000; note: potency is the fitted concentration of half-maximal effect; % is set by controls: 0 for no effect and ±100 for the full control effect; nearly all actives have a fitted effect of over 55% in size
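Chicken DT40 Tdp1-/- cells stably complemented with human TDP1 were seeded at 400 cells/well in medium containing 20 nM camptothecin, exposed to pin-transferred compounds, and grown at 37 °C for at least 48 hr. Viability was read as ATP luminescence.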
MCF10A rereplic = induces DNA re-replication in MCF 10a normal breast cells; MCF 10A DNA re-replication, Hoechst nuclear intensity, 48 h; Potency, µM (titrated, usually from 46.1 µM), inactives show at the top dose activity, positive = re-replication, actives largely listed as activators; hit rate 2.9% among 350,000; note: potency is the fitted concentration of half-maximal effect; % of control where 0% means no effect; nearly all actives have a fitted effect of over 50% in size
IL-1B inflam inh = inflammasome signaling inhibition, IL-1 beta readout; activity change, % at 57.5 µM; AID 743279; THP-1 LPS/ATP IL-1B secretion, AlphaLISA, 16 h; stronger effect = lower value; hit rate 4.7% among 360,000; in the data active = activity change below about -50%; inconclusive = mostly about -30% to -49%; note: % is set by controls: 0 for no effect and ±100 for the full control effect
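Secreted IL-1B measured by AlphaLISA bead assay after 16 h compound exposure of THP-1 cells; compounds (final up to 57.5 uM) added 1 h before LPS (250 ng/mL) and ATP (1.25 mM) stimulation; lower signal means less secretion.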
SW480 rereplic = DNA re-replication induction in SW480 cells | AID 624297 | hit rate 1.8% among 340,000 | Potency, µM (titrated, usually from 46.1 µM), for inactives: top-dose re-replication activation, most hits filed as activators | SW480 DNA re-replication, Hoechst DNA content imaging, 48 h; note: potency is the fitted concentration of half-maximal effect; % of control where 0% means no effect; nearly all actives have a fitted effect of over 55% in size
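Per well, 250 cells were exposed to pinned compound for 48 hr. Nuclear DNA was visualised with Hoechst (40 min, 37 C) and total object intensity recorded by fluorescence scanning.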
BCR signal inh = inhibitors of chronic active B-cell receptor signaling | Potency, µM (titrated, usually from 46.1 µM), without a hit: top-dose activity change, negative = inhibition, actives largely listed as inhibitors | ABC-DLBCL IkBa-CBG/CBR reporter, luminescence ratio, 4 h | hit rate 0.05% among 340,000 | AID 493014; active = well fitted inhibition curve with a large enough effect in the signal ratio, with a control signal flat, not every such curve was filed as active; inconclusive = small, poorly fitted or top-dose-only effect, or effect the other way, or a change in a side signal; the % refers to the signal ratio;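 note: potency is the fitted concentration of half-maximal effect; plate controls were basal doxycycline-induced cells for no effect and cells given 10 µM MG132 for full effect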
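Doxycycline induced both beetle luciferases in TMD8 lymphoma cells; IKK-driven degradation limits the IkappaBalpha-fused green signal, while red luminescence normalises for cell number and nonspecific effects. Compounds tested up to 46 uM, 4 hrs.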
DT40 TDP1 no CPT = qHTS for Inhibitors of human tyrosyl-DNA phosphodiesterase 1 (TDP1): qHTS in cells in absence of CPT | DT40 Tdp1-/- hTDP1 cells, no CPT, ATP luminescence, 48 h | Potency, µM (titrated, usually from 46.2 µM), for the others: top-dose activity change, negative = growth inhibition, usual class: inhibitors | hit rate 15% among 420,000; note: potency is the fitted concentration of half-maximal effect; % is set by controls: 0 for no effect and ±100 for the full control effect; nearly all actives have a fitted effect of over 55% in size
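Stably hTDP1-transfected Tdp1-null chicken DT40 cells were treated with library compounds minus camptothecin and grown for at least 48 hr at 37 °C, after which cellular ATP was quantified by luminescence.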
* marks the source's active call; other numbers are inactive results; ? = inconclusive; . = not tested or not shown; [ ] = dose if it differs, or a comment. Hits are enriched below; roughly 19% of the tested compounds scored in any of these assays. Unless noted, calls come from the whole dose curve; as a rule, active = well fitted curve in the direction sought with a large enough effect; inconclusive = small, poorly fitted or top-dose-only effect, or another doubt; inactive = no such curve, though single readings can be large; an effect the other way counts as inactive or inconclusive.

SMILES | TDP1 cell CPT | MCF10A rereplic | IL-1B inflam inh | SW480 rereplic | BCR signal inh | DT40 TDP1 no CPT
O=C(O)c1sccc1Oc1ccc(NS(=O)(=O)c2ccccc2)cc1 | 26% | 5% | 13 | 1% | 0% | -5%
COc1ccccc1NC(=O)N1CCCC1C(=O)NCc1ccc(F)cc1 (centres undefined) | -1% | 3% | -1 | -5% | 0% | 4%
O=C(CCc1nnc2n(Cc3ccc(F)cc3)c(=O)c3ccccc3n12)N1CCN(c2ccccn2)CC1 | ? | 2% | ? | 0% | -8% | 21µM*
CCn1cc(C(=O)NC(C)c2ccccc2)c(=O)c2cc(S(=O)(=O)N3CCc4ccccc4C3)ccc21 (centres undefined) | ? | . | . | . | . | 16µM*
CCOC(=O)c1cncc(C#CCO)c1 | 2% | 8% | -4 | -110% | 13% | 0%
Cc1cc(N/N=C/c2cccc(F)c2)nc(NCc2ccccc2)n1 | ? | ? | -72* | 15% | ? | 13µM*
Cc1cc(C(=O)N/N=C/c2cc([N+](=O)[O-])ccc2O)c2ccccc2n1 | 5.2µM* | 13% | 16 | 16µM* | 2% | 4.6µM*
O=[N+]([O-])c1ccc(Nc2nc(N/N=C\c3ccc4c(c3)OCO4)nc(N3CCCCC3)n2)cc1 | 21µM* | 10% | ? | 1% | 19% | 16µM*
COc1cccc(C2=NS(=O)(=O)N(C)C(C(=O)Nc3cccc(O)c3)=C2)c1 | 15µM* | . | . | . | . | 16µM*
CCC(O)c1nc2ccccc2n1Cc1cccc(Cl)c1 (centres undefined) | ? | . | . | . | . | 18µM*
O=C(O)c1ccc(Nc2nc(-c3ccccc3)nc3ccccc23)cc1 | 23µM* | 9% | 10 | -1% | -1% | 21µM*
Cc1cccc(N2CCN(C(=S)NC3CCCCC3)CC2)c1C | ? | 20% | 0 | 3% | ? | 16µM*
Cc1ccc(CNC(=O)CCc2c(C)c3cc4c(C)coc4cc3oc2=O)cc1 | 16µM* | . | . | . | . | ?
COCCCOc1cc(C[C@@H](C[C@H](N)[C@@H](O)C[C@H](C(=O)NCC(C)(C)C(N)=O)C(C)C)C(C)C)ccc1OC | 11% | . | . | . | . | -5%
COC(=O)c1ccccc1NC(=O)c1c(C)oc2ncn(C)c(=O)c12 | 1% | . | . | . | . | -18%
COc1ccc(NC(=O)c2cc(S(=O)(=O)Nc3ccc(OC)cc3)cs2)cc1 | ? | 3% | -12 | -13% | 10% | 29µM*
CN1CCN(c2ncc3c(n2)CCN(Cc2cc(Br)cs2)C3)CC1 | 16µM* | . | . | . | . | ?
O=C(OCC(=O)N1CCN(C(=O)c2ccco2)CC1)c1ccccc1NCCO | -10% | 1% | -11 | -7% | ? | 2%
Cc1c2cnn(CC(=O)N3CCN(c4ccccc4)CC3)c(=O)c2c(C)n1Cc1ccccc1Cl | ? | . | . | . | . | 2%
C/C(=N\NC(=O)CN1CCN(S(=O)(=O)c2ccc(C)cc2)CC1)c1ccncc1 | 2% | 2% | 25 | -1% | 5% | 16%
Cc1ccc(-n2nc(C)c3c(C(=O)NCc4ccccc4)cc(C4CC4)nc32)cc1 | -18% | . | . | . | . | -21%
O=C(C1CCCO1)N1CCN(S(=O)(=O)c2ccc(Cl)cc2)CC1 (centres undefined) | 14% | 11% | 2 | 1% | 8% | -13%
COC(=O)[C@@]12C[C@@H](CC(=O)N3CCC(c4ccccc4)CC3)C(=O)N(CCc3ccc(OC)c(OC)c3)C1=CCC(C)(C)C2 | ? | . | 0 | . | . | ?
O=S(=O)(Nc1ncnc2scc(-c3ccc(F)cc3)c12)c1cc(F)ccc1F | ? | ? | 72 | ? | 0% | 29µM*
Clc1ccc2c(N/N=C/c3cccc(Br)c3)ccnc2c1 | 16µM* | ? | -99* | ? | ? | 16µM*
SMILES | TDP1 cell CPT | MCF10A rereplic | IL-1B inflam inh | SW480 rereplic | BCR signal inh | DT40 TDP1 no CPT
COc1cc(N2CCCC2)c(OC)cc1C=O | ? | 0% | -26 | 8% | 26% | ?
COc1ccc2c(c1)CC(N1CCN(C)CC1)c1cc(OC)ccc1S2 (centres undefined) | ? | ? | -93* | ? | . | ?
COc1ccccc1CNc1ncnc2sc(C(=O)N3CCN(C)CC3)c(C)c12 | -8%[9.04 µM] | . | . | . | . | -16%
CC(C)OCCCNC(=O)CN1C(=O)c2cccc3cccc1c23 | 12% | 1% | -3 | 0% | -10% | 3%
O=C(c1nnsc1S(=O)(=O)c1ccc(Cl)cc1)N1CCOCC1 | 2.3µM* | 3.5µM* | -106* | ? | ? | 2.9µM*
CCCCC(CC)C(=O)O (centres undefined) | -12% | -4% | -19 | -6% | -2% | -4%
C=CCOC(=O)C(C#N)c1nc2ccccc2nc1N1CCN(Cc2ccccc2)CC1 (centres undefined) | ? | 9% | -23 | 1% | 4% | 23µM*
O=C(O)/C=C/C(=O)Nc1cccnc1 | 6% | 0% | 19 | -3% | 0% | -2%
CCN(CC)c1ccc(C(=C2C=CC(=[N+](CC)CC)C=C2)c2ccc(S(=O)(=O)O)cc2S(=O)(=O)[O-])cc1 | 23µM* | -4% | -94* | -4% | . | ?
O=C(c1ccc2c(c1)OCO2)N(Cc1ccco1)C1(C(=O)NC2CCCCC2)CCCCC1 | 12µM* | 12% | 0 | ? | ? | 16µM*
COC(=O)C1=C(C)Nc2nnnn2C1c1ccccc1Cl (centres undefined) | 0% | 3% | 19 | -5% | -10% | -21%
O=C1N/C(=N\N=C\c2cccs2)SC1Cc1ccc(Cl)cc1 (centres undefined) | ? | ? | 16 | -1% | ? | ?
COc1ccc(NC(=O)Cn2nnc(-c3ccccc3NS(=O)(=O)c3ccc(OC)cc3)n2)cc1 | ? | ? | 40 | 14% | ? | ?
CN(C)CCCn1c2c(c(SCC(=O)Nc3ccc4c(c3)OCCO4)nc1=O)CCC2 | -24% | 3% | 0 | -5% | ? | ?
CN(C)c1ccc(NC(=O)c2cccc([N+](=O)[O-])c2)c2ccccc12 | -18% | 6% | -8 | -1% | -10% | ?
COc1cccc(/C=C(\C(=O)O)c2ccccc2)c1 | 4% | -9% | ? | -8% | 1% | -3%
